From PubChem BioAssay (NCI)
The panel holds about 79,000 compounds, 15% with a hit somewhere; the sample as a whole holds those more often. Values without a mark were called inactive. Rule as the data show it: active = growth inhibition above about 70%; inactive = the rest.

Test: NCI Yeast Anticancer Drug Screen. Data for the mlh1 rad18 strain (AID 175)
Settings: S. cerevisiae mlh1 rad18 strain growth inhibition; at 50.0 µM; stronger effect = higher value
Method in brief: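 Cells of a genetically altered yeast strain, deficient in DNA damage repair, were treated with compound. Their growth was then compared with that of vehicle-treated cultures to give inhibition.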
Compound `CC(=O)O[C@H]1CC[C@@]2(C)[C@@H](CC[C@@H]3[C@@H]2CC(=O)[C@]2(C)[C@@H]4[C@H](C[C@@H]32)O[C@]2(CC[C@@H](C)CO2)[C@H]4C)C1` has a growth inhibition of 2.3%. Work on `CCCCN(CCCC)CCCNC(=S)Nc1ccccc1` yielded a growth inhibition of 36.4%. For `C/C(=C\c1ccccc1)C(O)C(=O)c1nc2ccc(Cl)cc2[nH]c1=O` (stereo not given), the growth inhibition was 6.55%. In the case of `CC(c1ccccc1)C(C)(C)O` (stereo not given), the growth inhibition was -4.95%. For `O=[N+]([O-])c1ccc(Oc2ccc(Cl)cc2)cc1`, the growth inhibition was 21.8%. In the case of `Cc1cc2c(cc1[N+](=O)[O-])OCCO2`, the growth inhibition was 8.55%. With `O=C(O)c1c(F)c(F)c(-c2c(F)c(F)c(C(=O)O)c(C(=O)O)c2F)c(F)c1C(=O)O` the growth inhibition was -6.45%. With `CCOC(=O)NC(=O)c1cn(CCN2CCN(C(=O)NCCCCCCNC(=O)N3CCN(CCn4cc(C(=O)NC(=O)OCC)c(=O)[nH]c4=O)CC3)CC2)c(=O)[nH]c1=O` the growth inhibition was -11.6%. `CCCCCCCCC(=O)c1c(OC)oc(C=O)cc1=O` gave a growth inhibition of 4%. In the case of `CCOC(CN(Cc1ccccc1)CC(OCC)OCC)OCC`, the growth inhibition was -4%. Work on `CCOC(CNCCC(=O)OC)OCC` yielded a growth inhibition of -29.1%. `Cc1cc(C)cc(N=Nc2c(N)nc(N)[nH]c2=O)c1` showed a growth inhibition of -7.3%. `O=C(N/N=C/c1ccc(Cl)cc1Cl)c1cccc([N+](=O)[O-])c1` gave a growth inhibition of 24.4%. Compound `OCCCCC(c1ccc(O)cc1)c1ccc(O)cc1` has a growth inhibition of -14.7%. With `O=C(O)CC(c1ccccc1)C(CC(=O)O)c1ccccc1.[NH-]C1CCCCC1[NH-].[Pt+2]` (stereo not given) the growth inhibition was -5.6%. Work on `Cc1cccc(C)c1NC=O` yielded a growth inhibition of 8.9%. In the case of `C[N+](C)([O-])Cc1ccccc1`, the growth inhibition was -16.9%. `CC(=O)/C(=C/c1ccco1)CC(=O)O` showed a growth inhibition of -5%. Work on `O=C(OCCCCCCCCOC(=O)c1cccc([N+](=O)[O-])c1)c1cccc([N+](=O)[O-])c1` yielded a growth inhibition of 4.85%. `C(=C\c1nc2ncccn2n1)/c1ccccc1` showed a growth inhibition of -14.3%. Work on `O=Cc1cc(C(=O)c2ccccn2)c2cc(Cl)cc(Cl)c2n1` yielded a growth inhibition of 11.6%. In the case of `CCC(=O)C(=O)C1CCCCC1=O` (stereo not given), the growth inhibition was -0.05%. `O=C(N1CCOCC1)C12OC3CC(CC(C3)O1)O2` gave a growth inhibition of 4.65%. In the case of `O=CC1(CCc2ccccc2)NC(=O)NC1=O` (stereo not given), the growth inhibition was 1.25%. With `NC(=O)c1ncc[nH]c1=O` the growth inhibition was -9.15%. `CCC(C(O)c1ccc(Cl)cc1)[N+](=O)[O-]` (stereo not given) gave a growth inhibition of 43.7%. Work on `O=C1C(=C(c2ccc([N+](=O)[O-])cc2)N2CCOCC2)C(=O)c2ccccc21` yielded a growth inhibition of 10.3%. With `CC(=O)NNC(=O)c1ccccc1CO` the growth inhibition was 20.9%. `CCCC(C)CCCC(=O)c1ccc2cc(OC)ccc2c1` (stereo not given) gave a growth inhibition of -29.9%. For `NC(=S)NNC(=O)c1ccc([N+](=O)[O-])cc1`, the growth inhibition was 36.9%. `C1=Nc2ccccc2/C1=C/C=C/c1ccccc1` showed a growth inhibition of 21.8%. `Nc1ccc(C(C(=O)O)c2ccccc2)cc1` (stereo not given) showed a growth inhibition of 10.9%. `Cc1ccc(C(=O)Nc2ccc(CP(=O)(O)O)cc2CP(=O)(O)O)cc1N` showed a growth inhibition of 1.8%. `COc1ccc2c(c1)OC1(OCCO1)[C@@H]1C2CC[C@@]2(C)C1CCC21OCCO1` (stereo not given in full) gave a growth inhibition of 58.5%. `CC(C)c1nc2c(c(=O)o1)CCS2` showed a growth inhibition of -11.9%. Work on `Cc1nc2ccc(C(F)(F)F)cc2nc1Nc1ccc(Cl)c(Cl)c1` yielded a growth inhibition of 34%. Compound `O=c1[nH]c(=O)c2ncn(-c3ccc(Cl)cc3)c2[nH]1` has a growth inhibition of -8.3%. For `COC1=CC(=O)N(C)C(O)C1(C#N)OC1OC(CO)C(O)C(O)C1O` (stereo not given), the growth inhibition was -40.9%. `Cc1c(-c2ccccc2)[nH]c2ccc(Cl)cc2c1=O` showed a growth inhibition of 6.25%. In the case of `O=[N+]([O-])c1ccc2c(Cl)[nH]nc2c1`, the growth inhibition was 23.9%.
